target: HIST1H4B; test: pooled miR-30 sensor sort-seq; sequence = guide strand; conditions: shRNA
Note: reference of the scale not given here.

Sequence	sensor-assay potency score (higher = more potent)
TGACAGTCTTGCGCTTGGCGTG	-1.49
AATCAAACCGGAAATTCGCTTA	0.0174
AACACCTTGAGAACGCCACGAG	-0.445
TTATCCCGCAGCACTTTTCGGT	-0.874
TCCTTGACGCTTGAGCGCGTAA	-1.7
TACCCAAACCTTTACCGCCTTT	-0.866
TTTGGTGATGCCTTGGATGTTA	0.361
TATCCCGCAGCACTTTTCGGTG	-1.57
ATCCATGGCAGTGACAGTCTTG	-0.826
TCTCCTCATAAATCAAACCGGA	-1.02
TAAACCACATCCATGGCAGTGA	0.196
TTGGATGTTATCCCGCAGCACT	-1.27

target: HIST1H4G; test: as above; conditions: shRNA

Sequence	sensor-assay potency score (higher = more potent)
AATATTATCGCTCAGTACCTTG	-1.22
TTTGAGCACGTAGACCACGGCC	-0.756
TATCGCTCAGTACCTTGCGATG	-1.74
ATATTATCGCTCAGTACCTTGC	-0.774
ACATTTTCCAGGAACACCTTGA	-0.0469
TTGAGCACGTAGACCACGGCCA	-0.24
TACCAGATCACATTTTCCAGGA	-0.129
TTATCGCTCAGTACCTTGCGAT	-0.526
ACACCTTGAACACCCGGCGGGT	-1.05
ATTATCGCTCAGTACCTTGCGA	-0.081
AACACCTTGAACACCCGGCGGG	-0.571
AGGAACACCTTGAACACCCGGC	-0.945

target: HIST2H2AB; test: as above; conditions: shRNA

Sequence	sensor-assay potency score (higher = more potent)
TCTTCGTCATTCCTCACGGCTA	-1.31
TTTTCTTGGGCAACAGGACAGC	-1.07
TTGGGCAACAGGACAGCCTGGA	0.319
TGACTCTCCGTTTTCTTGGGCA	0.0701
TTGAGCTCTTCGTCATTCCTCA	0.203
TGGATATTGGGCAAGACGCCGC	-1.14
TAACTTGTTGAGCTCTTCGTCA	-0.534
TTCGTCATTCCTCACGGCTAGT	-0.686
AACTTGTTGAGCTCTTCGTCAT	-0.274
GTAACTTGTTGAGCTCTTCGTC	-0.977
ACTTGTTGAGCTCTTCGTCATT	-1.57
TTGTGACTCTCCGTTTTCTTGG	-0.765
